# An excerpt weighted towards active compounds, which were near 8.3% of everything screened.
# MARV entry inh – blocks Marburg virus binding to or entry into cells. 1.8% of 300,000 active. Potency, µM (titrated, usually from 37.8 µM), for the others: at the highest dose activity change, negative = inhibition, hits mostly inhibitors. Marburg virus pseudotyped entry inhibition, cell reporter. AID 540276; calls by dose curve; tested in HEK293 cells; further: potency means the concentration at half of the fitted maximal effect
# HCMV inh – blocks human cytomegalovirus replication; HFF cells, HCMV-luciferase reporter, 72 h; active compounds read low; activity change, negative = inhibition, % at 57.5 µM; 4.5% of 410,000 active; in the data active means activity change below about -60%; inconclusive means no clear call, values can overlap the other calls; inactive means above about -39%
#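 Human foreskin fibroblasts infected with luciferase-reporter HCMV at MOI 1 PFU/cell, compounds at two doses. Luciferase measured 72 h post infection; normalized to buffer-only basal and Salinomycin (10uM) controls.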
# Giardia FBPA inh-1 – blocks Giardia fructose-bisphosphate aldolase activity; A8B2U2; AID 2451; Potency, µM (highest dose often 59.6 µM), without a hit: at the top dose activity, negative = inhibition, most hits filed as inhibitors; purified Giardia FBPA; 0.71% of 290,000 active; further: potency means the concentration at half of the fitted maximal effect; nearly all actives have a fitted effect of over 55% in size
# Target sequence (A8B2U2 whole entry, looked up): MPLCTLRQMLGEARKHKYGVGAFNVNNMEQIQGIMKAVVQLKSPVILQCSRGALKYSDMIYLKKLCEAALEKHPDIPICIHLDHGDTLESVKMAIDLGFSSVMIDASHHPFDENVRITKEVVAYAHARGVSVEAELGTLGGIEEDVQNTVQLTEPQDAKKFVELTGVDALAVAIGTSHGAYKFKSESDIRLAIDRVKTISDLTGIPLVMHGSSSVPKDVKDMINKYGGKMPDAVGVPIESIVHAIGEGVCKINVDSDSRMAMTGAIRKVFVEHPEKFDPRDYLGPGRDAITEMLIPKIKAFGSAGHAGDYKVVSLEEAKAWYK
#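 Giardia FBPA (40 nM reagent) was preincubated 10 min at RT with compound (up to 57.5 uM final), then substrate plus GAPDH/TPI/NAD/arsenate coupling system with diaphorase/resazurin was added; resorufin fluorescence (525/598 nm) was read after 20 min.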
# FMDV antiviral – foot and mouth disease virus antiviral activity | FMDV antiviral cell-based qHTS | Potency, µM (titrated, usually from 57.9 µM), for the others: at the top dose activity change, negative = inhibition, hits mostly inhibitors | 1.2% of 410,000 active; calls by dose curve; tested in HEK293T cells; further: read-out not given here; potency means the concentration at half of the fitted maximal effect; nearly all actives have a fitted effect of over 45% in size
# Lassa entry inh – blocks Lassa virus binding to or entry into cells. Potency, µM (top dose mostly 37.9 µM), without a hit: at the highest dose activity change, negative = inhibition, most hits filed as inhibitors. 1.2% of 300,000 active. AID 540256. Lassa virus pseudotype entry inhibition, cell reporter; calls by dose curve; tested in HEK293 cells; further: potency means the concentration at half of the fitted maximal effect; nearly all actives have a fitted effect of over 50% in size
# HCV inh – inhibitors of hepatitis C virus infection; Huh7.5.1 HCVcc-Cre infection, luciferase reporter, 44 h; Potency, µM (top dose mostly 41.8 µM), for the others: at the highest dose activity change, negative = inhibition, most hits filed as inhibitors; 3.4% of 340,000 active; AID 651820; further: potency means the concentration at half of the fitted maximal effect
#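 Cells (1,000/well) were plated 4 h before compound, then infected with HCVcc-Cre virus (~0.5 moi). After 44 h further culture, infection was read as luciferase luminescence following a 15 min substrate incubation at room temperature.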
# Giardia growth – Giardia lamblia growth inhibition. shares compounds with Giardia FBPA inh-1. Giardia lamblia trophozoite growth inhibition. Potency, µM (series often up to 57.5 µM), inactives show top-dose activity change, negative = inhibition, actives largely listed as inhibitors. 5% of 1,500 active. AID 2785;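 further: potency means the concentration at half of the fitted maximal effect; trophozoites exposed to compound for 48 h at 37 °C; nearly all actives have a fitted effect of over 70% in size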
# Mammal cell tox – mammalian cytotoxicity of Giardia aldolase inhibitor hits; AID 2786; shares compounds with Giardia FBPA inh-1; 4% of 1,500 active; mammalian cell viability counter-screen, qHTS; Potency, µM (titrated, usually from 57.5 µM), for inactives: at the highest dose viability change, negative = toxicity, actives largely listed as inhibitors;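 further: Chinese hamster ovary cells used as mammalian cytotoxicity surrogate; viability measured as cellular ATP by luminescence; potency means the concentration at half of the fitted maximal effect; compound exposure lasted 48 h before reading; nearly all actives have a fitted effect of over 60% in size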
# Giardia FBPA inh-2 – confirmation of Giardia fructose-bisphosphate aldolase inhibitors; shares compounds with Giardia FBPA inh-1; purified Giardia aldolase enzyme activity, qHTS; Potency, µM (top dose mostly 57.5 µM), for the others: top-dose activity change, negative = inhibition, hits mostly inhibitors; 5% of 1,500 active; further: potency means the concentration at half of the fitted maximal effect; nearly all actives have a fitted effect of over 45% in size
# Rabbit aldolase – rabbit FBP aldolase inhibition by Giardia aldolase hits. shares compounds with Giardia FBPA inh-1. Rabbit muscle FBPA enzyme inhibition, selectivity counter-screen. Potency, µM (doses to about 57.5 µM), for the others: top-dose activity, negative = inhibition, actives largely listed as inhibitors. 4% of 1,500 active. AID 2794; further: potency means the concentration at half of the fitted maximal effect; nearly all actives have a fitted effect of over 60% in size
# Target sequence (P00883 whole entry, looked up): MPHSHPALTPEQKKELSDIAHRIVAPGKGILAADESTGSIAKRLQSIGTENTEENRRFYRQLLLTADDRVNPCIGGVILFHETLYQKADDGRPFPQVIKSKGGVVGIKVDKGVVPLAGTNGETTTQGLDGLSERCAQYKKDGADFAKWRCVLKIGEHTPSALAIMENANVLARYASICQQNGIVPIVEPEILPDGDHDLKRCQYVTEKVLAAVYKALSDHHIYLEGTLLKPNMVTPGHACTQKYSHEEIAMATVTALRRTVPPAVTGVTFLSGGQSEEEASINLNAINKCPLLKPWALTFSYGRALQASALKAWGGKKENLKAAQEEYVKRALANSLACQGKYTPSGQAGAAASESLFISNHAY
# GAPDH coupling – counter-screen for Giardia aldolase inhibitors: GAPDH coupling enzyme. shares compounds with Giardia FBPA inh-1. GAPDH coupling enzyme counterscreen, biochemical, qHTS. Potency, µM (doses to about 57.5 µM), for inactives: top-dose activity change, negative = inhibition, most hits filed as inhibitors. 6% of 1,500 active; further: potency means the concentration at half of the fitted maximal effect; nearly all actives have a fitted effect of over 55% in size
# * = called active by the depositor; ? = inconclusive; / = not tested or not shown; [ ] = dose if it differs, or a comment. Unless noted, the call rests on the fitted dose curve; in most records, active means well fitted curve in the direction sought with a large enough effect; inconclusive means small, poorly fitted or top-dose-only effect, or another doubt; inactive means no such curve, though single readings can be large; an effect the other way counts as inactive or inconclusive. On the % scale 0 is the no-effect control and ±100 the full control effect.
SMILES,MARV entry inh,HCMV inh,Giardia FBPA inh-1,FMDV antiviral,Lassa entry inh,HCV inh,Giardia growth,Mammal cell tox,Giardia FBPA inh-2,Rabbit aldolase,GAPDH coupling
CCC(C)N1C(=O)/C(=C/c2ccc3c(c2)CCN3CCCCl)C(=O)NC1=S (centres undefined),-8.9%,14.9,11.2µM*,31.6µM*,?,3.7%,6.0%[10.4 µM],-5.3%,?,-7.7%,6.3%
CC(=O)Nc1ccc(S(=O)(=O)N2CCN(Cc3cccc([N+](=O)[O-])c3)CC2)cc1,-2.6%[46.1 µM],-23.4,17.7µM*,?,-6.0%,-28.5%,-1.1%,-4.3%,5.6%,7.9%,11.9%
O=C(N/N=C/c1coc2ccc(Cl)cc2c1=O)c1ccc(O)cc1,/,-33.1,9.4%,-8.6%,/,-1.0%,/,/,/,/,/
CCOc1ccc(NC(=O)c2ccncc2)cc1,-13.2%,13.5,-0.1%,14.7%,29.7%,14.0%,/,/,/,/,/
CCOc1ccc(CN(C)CC(=O)Nc2cccc(S(=O)(=O)N(C)c3ccccc3)c2)cc1,?,?,19.9µM*,-25.6%,?,-17.2%,?,6.5%,4.2%,16.9%,-1.5%
CCCc1cc(=O)oc2cc(O[C@@H]3O[C@H](CO)[C@@H](O)[C@H](O)[C@H]3O)ccc12,-5.6%,?,-2.2%,-6.5%,/,-5.0%,/,/,/,/,/
CCN(c1ccccc1)S(=O)(=O)c1ccc(C(=O)Nc2nnc(C3CC3)o2)cc1,?,-69.0*,8.89µM*,-16.6%,?,?,44.7µM*,-19.1%,-1.5%,12.0%,5.3%
NC(=NCc1ccc2c(c1)OCO2)NC(=O)c1ccccc1,?,?,1.41µM*,-22.9%,0.0%,2.0%,12.7%[38.3 µM],-4.3%,-6.6%,-0.1%,6.9%
COc1ccc(CN(C)CC(=O)Nc2sc3c(c2C#N)CCC3)c(OC)c1,?,-15.2,17.7µM*,?,-28.6%,?,17.1%[10.4 µM],3.5%,1.9%,10.8%,-5.7%
NS(=O)(=O)c1ccc(NC(=S)NC2CCCCC2)cc1,/,-22.7,9.98µM*,5.7%,/,15.8%,-2.1%[38.3 µM],?,39.8µM*,?,39.8µM*
O=C(CC1NCCNC1=O)Nc1cccc(F)c1 (centres undefined),?,-14.4,/,-8.4%,15.9%[46.1 µM],/,/,/,/,/,/
COC(=O)c1c(-c2cccs2)csc1NC(=O)c1ccc(C(C)(C)C)cc1,?,-11.9,/,-27.6%,0.8%[46.1 µM],/,/,/,/,/,/
CC1Cc2nc(SCC(=O)NCc3ccccc3)n(Cc3ccccc3)c(=O)c2S1 (centres undefined),/,16.7,0.1%,12.2%,/,?,/,/,/,/,/
COc1ccc(NC(=S)N(CCCN2CCC(C)CC2)Cc2cccs2)cc1Cl,?,-89.6*,15.8µM*,113.1%,?,?,16.8%[10.4 µM],-1.9%,-6.3%,-1.4%,11.5%
COc1ccc(OC)c(-c2csc(NC(=O)Cc3ccc(OC)c(OC)c3)n2)c1,3.7%[46.1 µM],-18.5,11.4%,-22.2%,?,?,/,/,/,/,/
Cc1ccccc1C(N)c1ccncc1 (centres undefined),/,73.2,14.1µM*,-8.9%,/,19.0%,-8.6%,25.8%,5.1%,13.2%,-2.2%
O=c1c(=O)n(O)c2ccccc2n1O,12.8%,15.1,17.7µM*,/,-13.3%,7.1%,?,-7.0%,-18.2%,-15.6%,-7.6%
CC(C)(C)S(=O)N1Cc2ccc(CO)cc2[C@H]1CCO (some centres undefined),/,17.2,/,-14.2%,/,6.9%,/,/,/,/,/
O=C(CNCC1CCCO1)NCc1ccco1 (centres undefined),4.7%[46.1 µM],-24.1,15.8µM*,8.7%,-0.9%,20.7%,?,3.9%,2.2%,8.4%,7.4%
Cc1ccccc1OCC(O)CN1CCN(CC(O)COc2ccccc2C)C(C)C1 (centres undefined),?,23.0,14.1µM*,-23.5%,?,-15.9%,-24.7%,-8.9%,4.1%,5.5%,5.0%
CCC1CCCCN1S(=O)(=O)c1ccc(C(=O)Nc2nnc(C3CC3)o2)cc1 (centres undefined),?,-16.4,25.1µM*,-7.6%,-5.3%[46.1 µM],?,10.8%[10.4 µM],-16.1%,5.9%,12.6%,6.9%
CC(=O)c1cccc(NC(=S)N2CCc3ccccc32)c1,/,49.3,25.1µM*,-19.5%,/,3.8%,27.0%,-0.3%,3.8%,1.2%,15.8%
O=C(Nc1ccccc1C(=O)O)/C(=C/c1ccc([N+](=O)[O-])cc1)NC(=O)c1ccc(Br)o1,6.3%[14.2 µM],1.5,17.7µM*,0.0%,6.4%,17.7%,72.9%,3.9%,-21.1%,-24.0%,-20.3%
Cc1ccc2nc3c(cc(C#N)c(=O)n3-c3nnc(SCc4ccc(F)cc4)s3)c(=O)n2c1,?,4.3,/,13.3%,?,/,/,/,/,/,/
COc1ccc2c(c1)O[C@@H](c1cccc(C(F)(F)F)c1)[C@H](OC(=O)NC1CCCC1)C2=O,?,/,1.0%,/,/,/,/,/,/,/,/
CC1=CC(=O)c2ccccc2C1=O,25.5%,?,?,-12.8%,4.0%,-6.3%,-8.0%[38.3 µM],-13.6%,?,?,?

# Assay outcomes: PubChem BioAssay, National Center for Advancing Translational Sciences (NCATS)
